High-throughput results (PubChem)
MenB inh: inhibitors of Mycobacterium tuberculosis MenB enzyme; inhibition, % (concentration not given with the values); actives 0.43% (n = 100,000); MenB enzyme assay, absorbance read-out; in the data active = inhibition above about 21%, passing the limit was not always enough
Target sequence (P9WNP5 whole entry, looked up): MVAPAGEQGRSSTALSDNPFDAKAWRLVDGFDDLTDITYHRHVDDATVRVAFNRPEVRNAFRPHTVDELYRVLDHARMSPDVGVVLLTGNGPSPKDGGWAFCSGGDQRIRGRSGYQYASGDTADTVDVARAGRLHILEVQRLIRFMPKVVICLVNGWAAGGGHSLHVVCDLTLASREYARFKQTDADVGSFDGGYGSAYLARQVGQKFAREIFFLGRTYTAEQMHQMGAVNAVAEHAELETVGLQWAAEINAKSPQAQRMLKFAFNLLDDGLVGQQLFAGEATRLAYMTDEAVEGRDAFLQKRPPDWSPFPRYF
Polio RdRp inh: poliovirus RNA polymerase inhibition; AID 588519; P03300; poliovirus polymerase elongation, fluorescence polarization; active compounds read low; % elongation, % (compound at 16.7 µg/mL); actives 0.66% (n = 150,000); in the data active = % elongation below about 90%
Mtb MbtI inh: inhibitors of Mycobacterium tuberculosis siderophore enzyme MbtI; inhibition, % (test concentration not listed); purified MbtI enzyme, fluorescence intensity read-out; actives 0.89% (n = 100,000); AID 493033; in the data active = inhibition mostly above about 56%, no sharp cut-off; inactive = mostly below about 77%
A number is an active result; 0 = inactive; - = no result shown. Rows were chosen to be rich in hits. Some 1.4% of all compounds tested hit in one or more screens of this group.

SMILES | MenB inh | Polio RdRp inh | Mtb MbtI inh
Cc1cc(C)n(CCc2nc(-c3ccc(C)c(C)c3)cs2)n1 | 0 | 82 | 73
CC(C)c1ccc(C2=CC(=O)C=CC2=O)cc1 | 0 | 0 | 0
COC(=O)c1c(C)nc2ccccc2c1C(=O)O | 0 | 0 | 0
Cc1cccc(NC(=O)N2CCC(CN3CCc4ccccc4C3)CC2)c1 | 0 | 0 | 0
O=C(Nc1cccc(N2C(=O)C=CC2=O)c1)c1cccs1 | 0 | 0 | 0
Cc1cc(C)[nH]c(=S)n1 | 0 | 0 | 0
C#CCSc1nc2ccccc2n1C(=O)c1ccc(S(=O)(=O)N2CCOCC2)cc1 | 0 | 0 | 0
COC(=O)c1cc(=O)[nH]c(=S)[nH]1 | 0 | 81.0 | 87.7
CC(C)c1ccc(N2C(=O)C=CC2=O)cc1 | 0 | 0 | 101.3
O=C1CC(Sc2ccc3ccccc3c2)C2COC1O2 (stereo not drawn) | 0 | 84 | -
Cc1ccc2c(c1)N(C(=O)CN1CCCN(Cc3ccccc3)S1(=O)=O)CCO2 | 0 | 0 | 0
CC1(C)C(=O)Nc2ccccc2N1C(=O)COC(=O)c1ccc(S(=O)(=O)C(F)F)cc1 | 0 | 0 | 0
Cn1nc(C(F)(F)F)cc1-c1ccc(C=C(C#N)C#N)s1 | 0 | 0 | 0
COC(=O)c1c(O)cc(=O)[nH]c1N | 0 | 0 | 0
O=S1(=O)CCN2N=C(C3CC3)SC2=N1 | 0 | 0 | 0
CC(C)C(=O)NCCc1c[nH]c2ccccc12 | 0 | 0 | 0
O=C(CC1SC(=NCc2ccccc2)NC1=O)NCc1ccccc1 (stereo not drawn) | 0 | 0 | 0
CC1=C(C)C(=O)C(NCC2CCCO2)=CC1=O (stereo not drawn) | 0 | 70 | 0
CC(C)(C)c1cc(O)c(O)c(Br)c1 | 0 | 0 | 101
C1=NCCCC12CCCCC2 | 0 | 0 | 0
Cc1ccc(NC(=O)Nc2ccc3c(c2)C(=O)NC3=O)cc1 | 0 | 0 | 0
CCOC(=O)c1ccc(-n2c(N)c(C(=O)N3CCCC3)sc2=S)cc1 | 0 | 0 | 93
CC(=O)Oc1ccc(OC(C)=O)c(C2=C3C(=O)N(CCc4c[nH]c5ccccc45)CC(=O)N3CCC2)c1 | 0 | 0 | 100
O=C(COC(=O)CSc1nnc(-c2ccc(Cl)cc2)o1)NC1CCS(=O)(=O)C1 (stereo not drawn) | 0 | 0 | 0
COc1cc(C(=O)NC2CCS(=O)(=O)C2)cc(OC)c1OC (stereo not drawn) | 0 | 0 | 0
SMILES | MenB inh | Polio RdRp inh | Mtb MbtI inh
NC(=O)CSc1nnc(COc2ccccc2Cl)n1C1CC1 | 0 | - | 0
CCOC(=O)c1cc2c(=O)n3ccccc3nc2n(Cc2ccco2)c1=NC(C)=O | - | - | 0
CCc1ccc(OCc2nnc(SCC(N)=O)o2)cc1 | 0 | 0 | 0
O=C(NC1CCCCCCC1)c1c[nH]c2ccc(S(=O)(=O)N3CCOCC3)cc2c1=O | 0 | 0 | 0
Cc1ccc(-n2nnc(C(=O)NCC3CCCO3)c2N)cc1F (stereo not drawn) | 0 | 0 | 0
COc1cc(OC)cc(C(=O)OCC(=O)Nc2ncccn2)c1 | 0 | 0 | 0
N#CC(C(N)=O)C(=S)Nc1ccccc1 (stereo not drawn) | 0 | 0 | 0
O=C1Cc2ccccc2C(=O)N1c1cccc(Cl)c1 | 0 | 78.0 | 0
COc1ccc(-c2noc(N3CCN(c4cccc(C)c4C)CC3)n2)cc1 | 0 | 0 | 0
O=C(NC1(O)C(=O)c2ccccc2C1=O)c1ccc(C(F)(F)F)cc1 | 0 | 9.0 | 0
COc1cc2ccccc2cc1C(=O)N1CCCN(C)c2nc3ccccc3nc21 | 0 | 0 | 0
COc1ccc(C2CC(=O)N3CN(C4CCCCC4)CSC3=C2C#N)cc1 (stereo not drawn) | - | 75 | -
CN(C)Cn1nc(-c2ccccc2)n(-c2ccccc2)c1=S | 0 | 0 | 0
CCOC(=O)NN=C(C1CC1)C1CC1 | 0 | 0 | 0
O=C(Nc1ccc(Cl)c(Cl)c1)NC1CCCCC1 | 0 | 0 | -
O=c1cc(-c2ccccc2)oc2ccc(Cl)cc12 | 0 | 0 | 0
CC12COC3(C(=O)Nc4ccccc4)CC1CCC32C (stereo not drawn) | 58 | 0 | 0
COc1ccc(C(=O)CSC#N)cc1OC | 32 | 0 | -
O=c1sn(-c2ccccc2C(F)(F)F)c(=O)n1CC1CC1 | 0 | 0 | 99
O=C(CSc1nc2ccccc2s1)OCC(=O)c1ccc[nH]1 | 0 | - | 0
c1ccc(-c2nnc(-c3cccnc3)nc2-c2ccccc2)cc1 | 0 | 0 | 0
COc1ccc(NC(=O)c2cnc3ccccn3c2=O)cc1 | 0 | 0 | 0
N#Cc1oc2ccccc2c1NC(=O)CSc1nnc(-c2ccccc2)n1Cc1ccco1 | 38.6 | - | 0
CC1=NN(c2ccccc2)C(=O)/C1=C\c1ccc(N)cc1 | 0 | 0 | 0
CCC(=O)Nc1ccc(N2CCOCC2)cc1 | 0 | 0 | 0
SMILES | MenB inh | Polio RdRp inh | Mtb MbtI inh
COc1ccc(Br)cc1C=Nc1ccc2[nH]c(=O)[nH]c2c1 | 0 | 0 | 0
COc1ccc(NC(=S)NC(C)(C)C)cc1OC | 0 | 0 | 0
Cc1ccc(-n2c(C)cc(/C=N/NC3CCS(=O)(=O)C3)c2C)cc1 (stereo not drawn) | 0 | 0 | 0
CN(C)CCCNCc1ccco1 | 0 | 0 | 0
CN(C)CCCn1c(N)c(-c2nc3ccccc3[nH]2)c2nc(C#N)c(C#N)nc21 | 0 | 0 | -
Cc1cc(C(=O)NC2CCCCCC2)no1 | 0 | 0 | 0
Cc1ccc(N2CCN(c3cnn(C45CC6CC(CC(CC(=O)O)(C6)C4)C5)c(=O)c3Cl)CC2)c(C)c1 | 0 | 0 | 0
COc1ccc(C2(CNC(=O)c3ccccc3)CCOCC2)cc1 | - | - | 0
FC(F)Oc1ccc(NC(=S)NNc2nc3ccccc3[nH]2)cc1 | 0 | 44 | 0
CCS(=O)(=O)c1ncc(Cl)c(C(=O)NCc2ccccc2)n1 | - | 0 | -
C=CCN(CC=C)Cn1c(=S)oc2ccc(S(=O)(=O)Nc3ccc(OC)cc3)cc21 | 0 | 0 | 85
CCCCc1ccc(CC(=O)O)cc1 | 0 | 0 | 0
COc1ccc(C2CC(C3C(=O)c4ccccc4C3=O)=NN2)cc1 (stereo not drawn) | 0 | 0 | 0
COc1ccc(Cn2c(=O)[nH]c3cc(C(=O)N4CCN(c5cccc(Cl)c5)CC4)ccc3c2=O)cc1 | - | 0 | -
Cc1nnc2c3ccccc3nc(Nc3cccc(C(F)(F)F)c3)n12 | 0 | 0 | 0
Cc1ccc(C(=O)CC(NCCc2c[nH]c3ccccc23)C(=O)O)cc1 (stereo not drawn) | 47 | 0 | -
COc1ccc(C)cc1NC(=O)CN(C)Cc1nc2ccccc2c(=O)[nH]1 | 0 | 89 | 0
c1ccc(CCn2nnnc2C(c2cccnc2)N2CCCCC2)cc1 (stereo not drawn) | 0 | 0 | 0
O=C(Nc1ccc2c(c1)OCCO2)c1cccc(-n2cnnc2)c1 | 0 | 0 | 0
NC(=O)c1cc(S(=O)(=O)NCc2ccc(Br)cc2)cs1 | - | 0 | -
Cc1ccccc1CN1C(=O)C(O)(CC(=O)/C=C\c2ccccc2)c2ccccc21 (stereo not drawn) | 0 | 0 | 0
CCOC(=O)Oc1cc2oc(=O)sc2cc1Cl | 0 | 0 | 0
CC(c1nc2ccccc2c(=O)[nH]1)N1CCN(Cc2ccc(Cl)s2)CC1 (stereo not drawn) | 0 | -3.0 | 0
COc1ccc(NC(=O)c2c(NC(=O)Cc3ccccc3)sc3c2CCCC3)cc1 | - | 0 | -
O=C(/C=C/c1ccco1)C1C(=O)c2ccccc2C1=O | 0 | 0 | 69
COc1cc(OC)cc(C(=O)N2CCC(C(=O)NCCc3ccccc3)CC2)c1 | 47.9 | 0 | 0
